# Results reported in PubChem BioAssay (NCI).
# About 83,000 compounds went through this panel and 20% of them were active in at least one assay; those are over-represented in the sample as a whole.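 Interpretation: 100, growth as untreated; towards 0, rising growth inhibition; 0, no net growth; 0 to -100, cell death. Compounds scoring below 10 were considered active.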 Unmarked numbers belong to inactive results. Calls of active or inactive are those of the source.
# System: SR leukemia
# Assay: NCI-60 one-dose screen, 48 h (100 = growth as untreated, 0 = no growth, -100 = all killed)
# Details: 10 µM
row,SMILES,growth
1,O=C(N/N=C\c1cc(Cl)ccc1[N+](=O)[O-])c1ccco1,123%
2,COc1ccc2c(c1)sc1nc(-c3ccccc3)c(-c3ccsc3)n12,6.49% (active)
3,O=C(N/N=C/c1ccccc1O)C(O)(c1ccccc1)c1ccccc1,42.6%
4,CCCCCCCCCCCCC1C/C=C\CCCC(=O)O1 (stereo unspecified),-18.4% (active)
5,O=C(Nc1cccc(Br)c1)c1cc(=O)[nH]c2ccccc12,81%
6,CC(C)=CCc1ccc(O)c(=O)cc1C(C)C,5.25% (active)
7,Cc1occc1-c1nnc(SCC(=O)c2ccc(NC(=O)CC(C)C)cc2)o1,7.85% (active)
8,CC(C)=NNc1ncnc2c1ncn2C1OC(CO)C(O)C1O (stereo unspecified),14.4%
9,CCCCCCCCCCCCCC[n+]1ccc(C(N)=O)cc1,-15.8% (active)
10,COc1ccc(Cl)cc1C(=O)Nc1nc2ccc(Cl)cc2s1,87.7%
11,O=C(CSSCC(=O)c1ccc(Cl)cc1)c1ccc(Cl)cc1,18.7%
12,O=[P@@]1(c2ccccc2)O[C@H](COCc2ccccc2)[C@@H](OCc2ccccc2)[C@H](OCc2ccccc2)[C@H]1O,103%
13,Nc1ncn([C@@H]2O[C@H](CO)[C@@H](O)[C@H]2O)c(=O)n1,7.12% (active)
14,CCCCOC(=O)Oc1ccc(C(=O)Oc2ccc(OCC)cc2)cc1,107%
15,O=C1c2ccc3c4c(ccc(c24)C(=O)N1CCNCc1ccccc1)C(=O)N(CCNCc1ccccc1)C3=O,-8.22% (active)
16,CCn1cc(C(=O)O)c(=O)c2cnc(N3CCCC3)nc21,110%
17,Cc1ccc(-c2nc(/C=C3/C(=O)N(C)c4ccc(F)cc43)c3ccccn23)cc1,97.5%
18,COc1ccc(OC)c(/C=C/c2nc(SC)n(-c3ccc(Cl)cc3)n2)c1,41.5%
19,COc1cccc(-c2cc(-c3cccc(NS(C)(=O)=O)c3)nc(N)c2C#N)c1O,24.6%
20,CC1CN(Cc2ccccc2)C(=O)NC1=O (stereo unspecified),101%
21,Cc1cn(C2CCCCO2)c(=O)nc1NO (stereo unspecified),116%
